Our source for the Potency and outcome values is PubChem BioAssay (Tox21).

Where “and” joins values, the source holds several entries; their conditions need not be identical. Identical values can stand only once. Records with an inconclusive call do not appear. Some compounds were tested as several samples or in several runs, with calls that do not always agree. Calls of active or inactive are those of the source. Unless noted, calls follow the shape of the dose curve; as a rule, active = well fitted curve in the direction sought with a large enough effect in the repeat runs; inconclusive = weak or mixed curves; inactive = no such curve, though single readings can be large; an effect the other way counts as inactive or inconclusive.

A short description of experiment [1]: A CellTox Green Cytotoxicity Assay to monitor cytotoxicity in HEK293 cells - 32 hour (AID 1224881). Also: nearly all actives have a fitted effect of over 40% in size. Also: potency is read from the fitted curve at half-maximal effect. In outline:
(§1)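 Fluorescence from a DNA-binding dye excluded by viable cells was measured repeatedly in the same HEK293 wells (600 cells/well) during continuous compound exposure at 37 C. Each assay gives one read point: 0, 8, 16, 24, 32 or 40 h.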

The nature of experiment [2]: A CellTox Green Cytotoxicity Assay to monitor cytotoxicity in HepG2 cells - 0 hour (AID 1224882). Also: nearly all actives have a fitted effect of over 35% in size. Also: potency is read from the fitted curve at half-maximal effect. In outline: (§2)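 Real-time cytotoxicity: fluorescence of a cell-impermeant cyanine dye binding DNA of dead HepG2 cells, measured repeatedly (0–40 h) during compound exposure at 37 C. Cells seeded 600/well with reagent, dosed after 5 h.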
Experiment [3] in a line: A CellTox Green Cytotoxicity Assay to monitor cytotoxicity in HepG2 cells - 32 hour (AID 1224883). Also: nearly all actives have a fitted effect of over 50% in size. Also: potency is read from the fitted curve at half-maximal effect. In outline: as §2
A short description of experiment [4]: A CellTox Green Cytotoxicity Assay to monitor cytotoxicity in HEK293 cells - 8 hour (AID 1224884). Also: nearly all actives have a fitted effect of over 35% in size. Also: potency is read from the fitted curve at half-maximal effect. In outline: as §1
Experiment [5] is described as follows: qHTS RealTime-Glo MT Cell Viability Assay in HepG2 cells - 16 hour (AID 1224885). Also: nearly all actives have a fitted effect of over 50% in size. In outline:
(§3)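 Real-time, nonlytic viability: 600 HepG2 cells/well mixed with NanoLuc enzyme plus prosubstrate; 5 h settle, compound (DMSO) added by pintool; luminescence monitored over 40 h at 37 C.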
Background: qHTS replaces the single test concentration by a dilution series.

The nature of experiment [6]: qHTS RealTime-Glo MT Cell Viability Assay in HEK293 cells - 24 hour (AID 1224886). Also: nearly all actives have a fitted effect of over 50% in size. Also: potency is read from the fitted curve at half-maximal effect. In outline: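 Cells + reagent dispensed (600 cells/well, HEK293) → 5 h at 37 C/5% CO2 → 23 nL compound in DMSO pinned → 40 h at 37 C → luminescence read at 0, 8, 16, 24, 32, 40 h.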
Experiment [7] in a line: qHTS RealTime-Glo MT Cell Viability Assay in HEK293 cells - 8 hour (AID 1224887). Also: nearly all actives have a fitted effect of over 50% in size. Also: potency is read from the fitted curve at half-maximal effect. In outline: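 Luminescence, which tracks viable cell number through reduction of the prosubstrate to a NanoLuc substrate, was read over continuous 37 C culture. Cells (600/well) were premixed with reagent and rested 5 h before 23 nL of compound in DMSO was pinned.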
Experiment [8] is described as follows: A CellTox Green Cytotoxicity Assay to monitor cytotoxicity in HEK293 cells - 16 hour (AID 1224888). Also: nearly all actives have a fitted effect of over 35% in size. In outline:
as §1

Experiment [9] in a line: qHTS RealTime-Glo MT Cell Viability Assay in HepG2 cells - 0 hour (AID 1224889). Also: nearly all actives have a fitted effect of over 50% in size. In outline: as §3
Experiment [10] can be described thus: qHTS assay to identify small molecule antagonists of the estrogen receptor alpha (ER-alpha) signaling pathway using the BG1 cell line in the presence of 0.1 nM 17-beta-estradiol - cell viability counter screen (AID 1259241). Also: nearly all actives have a fitted effect of over 40% in size. In outline: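 Estradiol-stimulated (0.1 nM) VM7Luc4E2 cells exposed to compounds 22 hr; viability measured by fluorescence of cleaved CellTiter-Fluor substrate after 30 min.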

The target in experiment [11] is Estrogen receptor (Homo sapiens) (UniProt P03372). Kind of experiment: qHTS assay to identify small molecule antagonists of the estrogen receptor alpha (ER-alpha) signaling pathway using the BG1 cell line in the presence of 0.1 nM 17-beta-estradiol (AID 1259244). Also: nearly all actives have a fitted effect of over 50% in size. In outline: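 Luciferase luminescence (ONE-Glo, 30 min at room temperature) was read after 22 hr at 37C exposure to compounds plus 17beta-estradiol at 0.1 nM final. Cells were VM7Luc4E2 with endogenous ER-alpha and an ERE-driven luciferase, pre-cultured 5 days in hormone-depleted medium.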
Chain of Estrogen receptor (Homo sapiens) (P03372 whole entry, looked up): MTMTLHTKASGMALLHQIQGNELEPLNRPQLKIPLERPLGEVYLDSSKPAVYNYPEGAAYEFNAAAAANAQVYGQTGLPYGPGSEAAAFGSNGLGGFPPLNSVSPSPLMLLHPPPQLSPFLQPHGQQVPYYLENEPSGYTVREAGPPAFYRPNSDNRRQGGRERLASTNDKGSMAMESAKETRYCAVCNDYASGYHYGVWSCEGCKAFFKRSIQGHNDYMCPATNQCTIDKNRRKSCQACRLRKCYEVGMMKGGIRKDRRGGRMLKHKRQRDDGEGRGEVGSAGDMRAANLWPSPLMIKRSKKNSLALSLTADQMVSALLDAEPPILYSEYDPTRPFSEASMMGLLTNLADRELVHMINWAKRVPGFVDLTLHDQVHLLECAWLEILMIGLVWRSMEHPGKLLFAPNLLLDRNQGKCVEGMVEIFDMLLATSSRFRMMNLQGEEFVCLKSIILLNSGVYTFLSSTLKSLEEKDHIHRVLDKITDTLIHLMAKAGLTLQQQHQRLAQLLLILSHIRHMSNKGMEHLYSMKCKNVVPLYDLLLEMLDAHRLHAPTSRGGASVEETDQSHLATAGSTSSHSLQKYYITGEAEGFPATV

A short description of experiment [12]: qHTS assay to identify small molecule HDAC inhibitors (AID 1259364). Also: top concentration of the series differs between compounds; nearly all actives have a fitted effect of over 45% in size. In outline: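 Luminescence read after 30 min room-temperature HDAC-Glo incubation measures cellular class I/II HDAC activity. Compounds were applied for 2 hr at 37 C to HCT-116 wild-type cells seeded the day before.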
A short description of experiment [13]: qHTS assay to identify small molecule HDAC inhibitors - cell viability counter screen (AID 1259365). In outline:
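After overnight seeding at 1,500 cells per well, wild-type HCT-116 cultures took up compounds in DMSO for 2hr at 37 C. Viable cell content came from luminescence with CellTiter-Glo.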

Experiment [14] in a line: qHTS assay to identify small molecule agonists of the sonic hedgehog signaling (Shh) pathway - cell viability counter screen (AID 1259366). Also: nearly all actives have a fitted effect of over 50% in size. In outline: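 Same-well cytotoxicity read. Gli1-Luc reporter 3T3 cells; compounds 24hr, 37C/5% CO2; CellTiter-Fluor fluorescence.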
Experiment [15] in a line: qHTS assay to identify small molecule antagonists of the sonic hedgehog signaling (Shh) pathway - cell viability counter screen (AID 1259367). Also: nearly all actives have a fitted effect of over 55% in size. In outline: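 CellTiter-Fluor signal in conditioned medium-stimulated 3T3 Gli1-Luc cells, 23 hr compound exposure, 37C.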
Experiment [16] can be described thus: qHTS assay to identify small molecule agonists of the sonic hedgehog signaling (Shh) pathway (AID 1259368; calls by dose curve;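 also: NIH/3T3-derived 3T3Gli1-Luc cells carrying a stable Gli1-driven firefly luciferase reporter; series mostly up to about 92 µM; nearly all actives have a fitted effect of over 15% in size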). In outline: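 Luminescence was read after 30 min at room temperature with luciferase reagent. Before that, 3T3Gli1-Luc cells (NIH/3T3 clone, stable Gli1-Luc reporter; 2,000/well) were exposed to compounds for 24 hr at 37C, 5% CO2, compounds being added 4 hr post-plating.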

Experiment [17] concerns the target Androgen receptor (Homo sapiens) (UniProt P10275). Kind of experiment: qHTS assay to identify small molecule antagonists of the androgen receptor (AR) signaling pathway using the MDA cell line in the presence of 0.5 nM R1881 (AID 1259243). Also: nearly all actives have a fitted effect of over 50% in size. In outline:
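Luminescent reporter readout (ONE-Glo, 30 min, room temperature) after 16 hr co-treatment of MDA-kb2 cells with test compounds and 0.5 nM R1881 final, at 37C without CO2. The MMTV-driven luciferase responds to both AR and GR.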

The nature of experiment [18]: A CellTox Green Cytotoxicity Assay to monitor cytotoxicity in HepG2 cells - 8 hour (AID 1224890). Also: nearly all actives have a fitted effect of over 45% in size. Also: potency is read from the fitted curve at half-maximal effect. In outline:
as §2

Experiment [19] is described as follows: qHTS assay to identify small molecule antagonists of the androgen receptor (AR) signaling pathway using the MDA cell line in the presence of 0.5 nM R1881 - cell viability counter screen (AID 1259242). Also: nearly all actives have a fitted effect of over 45% in size. In outline:
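Live-cell protease activity was measured by CellTiter-Fluor fluorescence after 30 min. Before that, MDA-kb2 MMTV-luciferase cells had 16 hr at 37C without CO2, exposed to test compounds and 0.5 nM R1881 final.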

A short description of experiment [20]: qHTS assay to identify small molecule phospholipidosis (PLD) inducers (AID 1259344; active = well fitted curve in the direction sought with a large enough effect; an effect the other way counts as inactive or inconclusive). In outline: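 Accumulated phospholipid, stained red by LipidTOX during 24 h compound treatment of HepG2 cells at 37 C, is quantified from images as pit number and intensity, normalised per cell using Hoechst-stained nuclei.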

Chain of Androgen receptor (Homo sapiens) (P10275 whole entry, looked up): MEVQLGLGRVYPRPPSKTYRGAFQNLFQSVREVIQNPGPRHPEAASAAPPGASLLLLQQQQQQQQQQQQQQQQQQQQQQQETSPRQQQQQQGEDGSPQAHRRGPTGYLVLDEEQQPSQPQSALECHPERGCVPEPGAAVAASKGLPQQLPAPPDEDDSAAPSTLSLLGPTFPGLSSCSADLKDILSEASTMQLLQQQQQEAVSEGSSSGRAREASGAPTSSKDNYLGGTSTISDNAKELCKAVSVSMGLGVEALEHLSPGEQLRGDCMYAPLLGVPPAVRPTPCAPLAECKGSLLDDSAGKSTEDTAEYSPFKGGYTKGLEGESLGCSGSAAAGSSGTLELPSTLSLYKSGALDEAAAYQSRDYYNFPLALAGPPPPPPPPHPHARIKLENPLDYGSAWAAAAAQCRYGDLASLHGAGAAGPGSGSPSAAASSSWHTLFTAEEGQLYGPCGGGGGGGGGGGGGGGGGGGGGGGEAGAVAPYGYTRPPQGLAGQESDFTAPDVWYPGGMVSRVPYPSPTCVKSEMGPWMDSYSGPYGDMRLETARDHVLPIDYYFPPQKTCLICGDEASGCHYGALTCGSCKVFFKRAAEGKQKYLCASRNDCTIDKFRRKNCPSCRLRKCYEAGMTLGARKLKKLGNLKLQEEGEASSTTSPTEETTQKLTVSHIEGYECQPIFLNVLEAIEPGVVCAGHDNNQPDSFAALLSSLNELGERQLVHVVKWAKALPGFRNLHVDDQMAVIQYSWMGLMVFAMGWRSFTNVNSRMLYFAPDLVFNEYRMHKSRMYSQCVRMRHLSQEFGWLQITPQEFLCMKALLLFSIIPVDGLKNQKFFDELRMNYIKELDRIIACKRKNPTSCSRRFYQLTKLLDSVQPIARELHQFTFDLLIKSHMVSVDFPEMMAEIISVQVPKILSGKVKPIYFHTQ

With `CNC(=S)S`, the Potency entry in [1], in experiment [2], in [3], in experiment [4], in [5] and in experiment [6] was “inactive” throughout. In addition, the Potency result in experiment [7], in experiment [8], in experiment [9], in [10], in [11] and in experiment [12] was “inactive” each time. Also, the Potency result in experiment [13], in experiment [14] and in [15] was “inactive” each time.

Turning to `CCOP(=S)(OCC)SCn1c(=O)oc2cc(Cl)ccc21`, the Potency result in experiment [1], in experiment [2], in experiment [3], in [4], in experiment [5] and in [8] was “inactive” throughout. In addition, the Potency entry in experiment [9], in experiment [10], in [11], in experiment [12], in experiment [13] and in [14] was “inactive” throughout. Moreover, the Potency result in [15] and in [16] was “inactive” each time. Further, the Potency was 26.3 µM (active) and 21.9 µM (active) in [6]; 26.3 µM (active) and 15.5 µM (active) in experiment [7].

Take `CNC(=O)Oc1cccc2c1OC(C)(C)C2`: the Potency entry in experiment [1], in experiment [2], in experiment [3], in [4], in experiment [5] and in experiment [6] was “inactive” in each case. Further, the Potency entry in [7], in experiment [8], in experiment [9], in [10], in [17] and in experiment [11] was “inactive” each time. Besides, the Potency entry in experiment [12], in [13] and in experiment [15] was “inactive” in each case.

As to `COP(=S)(OC)Oc1ccc(S(=O)(=O)N(C)C)cc1`, the Potency result in [1], in experiment [2], in experiment [3], in experiment [4], in experiment [6] and in experiment [7] was “inactive” each time. Also, the Potency result in [8], in [9], in [18], in experiment [10], in experiment [19] and in experiment [17] was “inactive” throughout. In addition, the Potency result in experiment [11], in experiment [12], in [13], in experiment [14] and in experiment [15] was “inactive” in each case. In addition, the result in experiment [20] was inactive.

In the case of `CCCCCCCCCCCCCl`, the Potency result in experiment [1] was “inactive and 19.5 µM (active)”; in [2], “inactive and 19.5 µM (active)”; in experiment [3], “inactive and 12.3 µM (active)”; in [4], “inactive and 19.5 µM (active)”; in [18], “inactive and 12.3 µM (active)”. Further, the Potency entry in [5], in [6], in [7], in experiment [9], in experiment [10] and in experiment [11] was “inactive” each time. In addition, the Potency result in experiment [12] and in [15] was “inactive” each time.

`CCC1(c2ccc(N)cc2)CCC(=O)NC1=O` (configuration not stated): the Potency result in experiment [1], in experiment [2], in experiment [3], in [4], in experiment [6] and in experiment [7] was “inactive” in each case. Moreover, the Potency result in experiment [8], in experiment [9], in experiment [18], in [10], in experiment [19] and in experiment [17] was “inactive” in each case. Also, the Potency result in experiment [11], in [12], in [13], in experiment [14], in experiment [15] and in experiment [16] was “inactive” throughout. Further, in experiment [20], the call was inactive.

Consider `C=CC(Cl)CCl` (configuration not stated), for which the Potency result in [1], in experiment [2], in [3], in experiment [4], in experiment [5] and in experiment [6] was “inactive” each time. In addition, the Potency result in [7], in experiment [8], in experiment [9], in experiment [10], in experiment [17] and in experiment [12] was “inactive” in each case. The Potency result in experiment [13], in experiment [14], in experiment [15] and in [16] was “inactive” throughout.
